In experiment [1] the target is Estrogen receptor (Homo sapiens) (UniProt P03372). In words: CCTE_Deisenroth_AIME_384WELL_LUC_Shift: CCTE's 384-well Estrogen Receptor Transactivation Assay with AIME metabolic competence data shift (ERTA luciferase; difference in metabolism positive and negative), Deisenroth Lab (AID 2284041).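 Also: shift is response with S9 minus without S9 so positive means metabolism raised ER signal.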 Put shortly:
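Chemicals (0.002–200 uM, 10 points) pre-incubated 2 h with alginate-encapsulated induced male Sprague Dawley rat liver S9 or S9-free, then medium applied 24 h to VM7Luc4E2 cells; luciferase. Endpoint is per-concentration difference, S9-positive minus negative.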

For the next experiment, the system named is DIO2 (gene 1734). Put plainly: CCTE_GLTED_hDIO2: CCTE's human Deiodinase 2 (DIO2) Inhibition Assay, Great Lakes Toxicology and Ecology Division (GLTED) Lab (AID 2284050; active = hit-call score of the fitted dose curve at least 0.9, where 1 is the maximum). The essentials:
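Readout: absorbance from Sandell-Kolthoff detection of free iodide released by human DIO2 during a 3 h incubation with chemical. Cell-free format, n=3; activity fitted relative to DMSO negative control.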

Experiment [2] in a line: CCTE_Shafer_MEA_dev_burst_rate: CCTE's Neural Network Formation Assay for Burst Rate, Shafer Lab (AID 2284042).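 As to AC50: potency for loss of burst rate below DMSO control.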 The essentials: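 Cells plated, treated day 0; recorded DIV 5, 7, 9, 12; fed and re-treated DIV 5, 9. Endpoint: bursts per recording time, active-electrode well mean, trapezoidal AUC, fitted in decreasing direction against DMSO baseline.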
Experiment [3] can be described thus: CCTE_Shafer_MEA_dev_bursting_electrodes_number: CCTE's Neural Network Formation Assay for Number of Bursting Electrodes, Shafer Lab (AID 2284043; active = hit-call score of the fitted dose curve at least 0.9, where 1 is the maximum;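 as to AC50: potency is for loss of bursting electrodes relative to DMSO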). The essentials:
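Rat cortical primary neurons, 48-well MEA, 16 electrodes/well; dosing DIV 0–12, re-dosed with full media change DIV 5, 9. Recordings DIV 5/7/9/12, AxIS adaptive spike detector; bursting electrode = ≥1 burst/2 min. AUC across days; loss of signal vs DMSO.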

Experiment [4] can be described thus: CCTE_Shafer_MEA_dev_per_burst_interspike_interval: CCTE's Neural Network Formation Assay for Burst Interspike Interval, Shafer Lab (AID 2284044).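 Also: mean spike spacing inside bursts as AUC over recordings on days 5 7 9 12.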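 As to AC50: potency for a decrease of within-burst interspike interval below DMSO level.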 The essentials: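 Primary rat cortical neurons on 48-well MEA plates, exposed from day 0 through day 12, treatment renewed at DIV 5 and 9. Within-burst interspike interval recorded days 5, 7, 9, 12, well-averaged, summarised as AUC; negative fit versus DMSO.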

Experiment [5] is described as follows: CCTE_Shafer_MEA_dev_burst_duration_mean: CCTE's Neural Network Formation Assay for Mean Burst Duration, Shafer Lab (AID 2284045).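 As to AC50: curve fitted for loss meaning shorter burst duration than DMSO.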 The essentials:
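Rat cortical cultures, 1.5 x 10^5 cells/well with laminin drop; continuous dosing days 0–12, media plus treatment refreshed DIV 5, 9. AxIS adaptive spike detection; mean single-electrode burst duration, AUC over four recordings, negative direction vs DMSO.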

A short description of experiment [6]: CCTE_Shafer_MEA_dev_interburst_interval_mean: CCTE's Neural Network Formation Assay for Mean Interburst Interval, Shafer Lab (AID 2284046).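 Also: well-mean interburst interval of bursting electrodes as AUC over four recording days; curve fitted for decrease in interburst interval relative to DMSO.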 Put shortly:
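Developing rat cortical networks on 48-well MEAs receive compound from the day of plating. Burst intervals from each active electrode are averaged per well, and AUC over the recording days is fitted in the negative direction against DMSO.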

Experiment [7] can be described thus: CCTE_Shafer_MEA_dev_inter_network_spike_interval_mean: CCTE's Neural Network Formation Assay for Mean Inter-network Spike Interval, Shafer Lab (AID 2284047). The essentials:
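Rat cortical cultures, 1.5 x 10^5 cells/well on 48-well MEA plates; continuous exposure days 0–12, medium and compound refreshed DIV 5, 9. Mean time between consecutive network-spike peaks; AUC across DIV 5/7/9/12; DMSO baseline, negative fitting direction.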

Experiment [8] in a line: CCTE_Shafer_MEA_dev_network_spike_number: CCTE's Neural Network Formation Assay for Number of Network Spikes, Shafer Lab (AID 2284048).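 Also: synchronized bursts across electrodes counted on days 5 7 9 12 and integrated as AUC.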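 As to AC50: fit as a loss of signal meaning fewer network spikes than DMSO.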 The essentials: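 Rat cortical primary cultures on 48-well MEA (16 electrodes/well); continuous exposure DIV 0–12, full medium and treatment exchange DIV 5, 9. Readout: network spike count, AxIS adaptive detection, recordings DIV 5/7/9/12 collapsed to AUC; loss-of-signal fit, DMSO baseline.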

Experiment [9] can be described thus: CCTE_Shafer_MEA_dev_network_spike_peak: CCTE's Neural Network Formation Assay for Mean Number of Electrodes in Network Spike, Shafer Lab (AID 2284049).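 As to AC50: fitted for loss of signal meaning fewer electrodes in network spikes than DMSO.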 Put shortly: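 Network-spike peak electrode count from recordings on days 5, 7, 9 and 12 was combined as trapezoidal area under the curve. Rat cortical cultures were treated continuously from plating, with compound renewed at each feed (DIV 5, 9); fits versus DMSO.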

Each structure is given as a SMILES string. Inconclusive results are not listed. Calls of active or inactive are those of the source. The calls were made as follows, unless noted: active = hit-call score of the fitted dose curve at least 0.9, where 1 is the maximum; inactive = score below 0.9.

Estrogen receptor (Homo sapiens), sequence (P03372 whole entry, looked up): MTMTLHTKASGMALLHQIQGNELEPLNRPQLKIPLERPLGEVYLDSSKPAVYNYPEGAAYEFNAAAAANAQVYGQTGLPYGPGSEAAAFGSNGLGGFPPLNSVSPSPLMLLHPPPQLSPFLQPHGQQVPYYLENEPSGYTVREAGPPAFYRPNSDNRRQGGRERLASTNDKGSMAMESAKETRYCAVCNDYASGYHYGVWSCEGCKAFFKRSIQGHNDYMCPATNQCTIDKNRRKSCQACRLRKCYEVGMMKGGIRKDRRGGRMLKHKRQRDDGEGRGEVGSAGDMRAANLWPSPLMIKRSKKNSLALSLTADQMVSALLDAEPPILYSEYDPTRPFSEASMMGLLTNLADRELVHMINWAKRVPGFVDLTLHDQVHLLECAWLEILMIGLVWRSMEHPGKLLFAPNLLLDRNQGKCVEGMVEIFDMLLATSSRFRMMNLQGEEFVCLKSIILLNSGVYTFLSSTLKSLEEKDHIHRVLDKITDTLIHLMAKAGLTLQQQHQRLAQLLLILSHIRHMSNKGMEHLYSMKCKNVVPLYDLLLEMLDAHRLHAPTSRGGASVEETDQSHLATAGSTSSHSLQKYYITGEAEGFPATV

Turning to `O=C(O)c1[nH]n(-c2ccc(S(=O)(=O)O)cc2)c(=O)c1N=Nc1ccc(S(=O)(=O)O)cc1`, the result in [1] was inactive.

Regarding `O=C(O)CC(O)(CC(=O)O)C(=O)O`, the result in [1] was inactive.

A word on the AC50: it is the concentration at which the activity in the assay is half-maximal. For the molecule `CCCCCCCCCCCCCCOS(=O)(=O)O`, in the experiment on DIO2 (gene 1734), the AC50 was 36.9 µM (active).

On to `O=C1NC(=O)C(c2ccccc2)(c2ccccc2)N1`, for which the outcome in [2], in [3], in experiment [4], in [5], in experiment [6] and in experiment [7] was inactive. For the same molecule, the result in experiment [8] and in experiment [9] was inactive.

With `O=C(O)CN(CC(=O)O)CC(=O)O`, the AC50 in experiment [1] is 233 µM (active).

Consider `OCC(O)CO`, for which the outcome in experiment [2], in [3], in experiment [4], in experiment [5], in experiment [6] and in experiment [7] was inactive. The result in [8] and in experiment [9] was inactive.

With `CC(=O)CC(c1ccccc1)c1c(O)c2ccccc2oc1=O` (stereo not drawn), the molecule was classed as inactive in [2], in experiment [4], in experiment [5], in experiment [6], in experiment [7] and in experiment [8]. Further, the AC50 in [3] and in [9] was 2.98 µM (active) throughout.

Consider `CCCCCCC(CCCCCCCCCCC(=O)OCC(COC(C)=O)OC(C)=O)OC(C)=O` (stereo not drawn), for which the outcome in [1] was inactive.

As to `CCCCCCC(C=O)=Cc1ccccc1`, the AC50 with DIO2 (gene 1734) is 15.2 µM (active).

`CC(C)OC(=O)C(C)(C)Oc1ccc(C(=O)c2ccc(Cl)cc2)cc1`: the outcome in [1] was inactive.

As to `Cc1ccc(C(C)(C)C)c(O)c1`, the result in experiment [1] was inactive.

Turning to `CC(C)c1cccc(C(C)C)c1`, the result in [1] was inactive.

On to `CC1(C)C(=O)NC(=O)N1CO`, for which the result in [1] was inactive.

As to `O=Cc1ccccc1C=O`, the AC50 with DIO2 (gene 1734) was 46.6 µM (active).

For `Cc1c(C)c2c(c(C)c1O)CCC(C)(COc1ccc(CC3SC(=O)NC3=O)cc1)O2` (stereo not drawn), the AC50 in the experiment with DIO2 (gene 1734) is 70.1 µM (active).

In the case of `CN(C)CCCN1c2ccccc2Sc2ccc(Cl)cc21`, the AC50 in experiment [2] is 5.08 µM (active); in [3] it was 4.33 µM (active); in [4], 8.95 µM (active); in experiment [5], 4.79 µM (active); in experiment [6], 7.95 µM (active); in [8], 8.7 µM (active). Moreover, the AC50 in experiment [9] is 5.16 µM (active). Also, the outcome in experiment [7] was inactive.

For the molecule `c1ccc2occc2c1`, in experiment [1], the outcome was inactive.

On to `S=c1[nH]c2ccccc2s1`, for which the AC50 with DIO2 (gene 1734) was 53.4 µM (active).

As to `O=[Si]=O`, the result in experiment [1] was inactive.

Take `NC1CCCCC1`: the result in [1] was inactive.

Take `COC(=O)[C@H]1[C@H]2C[C@@H]3c4[nH]c5cc(OC)ccc5c4CCN3C[C@H]2C[C@@H](OC(=O)c2cc(OC)c(OC)c(OC)c2)[C@@H]1OC`: the AC50 in [2] was 5.23 µM (active); in experiment [3], 3.34 µM (active); in experiment [4] it was 3.76 µM (active); in experiment [5], 2.43 µM (active); in [6], 3.27 µM (active); in experiment [9], 5.07 µM (active). For the same molecule, the molecule was called inactive in experiment [7].

With `CSc1ccc(Oc2ccc(S(N)(=O)=O)cc2CN(C)C)cc1C`, the result in experiment [1] was inactive.

On to `CCN(CC)CCOc1ccc(C(=C(Cl)c2ccccc2)c2ccccc2)cc1`, for which the AC50 with DIO2 (gene 1734) was 53.3 µM (active).

On to `CN(C)CCCN(C)CCCN(C)C`, for which the outcome in experiment [1] was inactive.

`COC(=O)CCC(=O)OC`: the outcome in experiment [1] was inactive.

Regarding `O=C1CCCCC1`, the result in experiment [1] was inactive.

Turning to `CC1=C(C)S(=O)(=O)CCS1(=O)=O`, the result in [1] was inactive.

On to `CCCCCCCCCCCCCCCCO`, for which the result (in experiment [1]; with DIO2 (gene 1734)) was inactive.

As to `CCCCCCCC(=O)OC`, the outcome in experiment [1] was inactive.

Turning to `Cc1ccc(-c2cc(C(F)(F)F)nn2-c2ccc(S(N)(=O)=O)cc2)cc1`, the AC50 in the experiment on DIO2 (gene 1734) is 156 µM (active).

Regarding `CC(=O)O[C@]1(C(C)=O)CC[C@H]2[C@@H]3C=C(Cl)C4=CC(=O)[C@@H]5C[C@@H]5[C@]4(C)[C@H]3CC[C@@]21C`, in the experiment with DIO2 (gene 1734), the molecule was called inactive.

As for `O=C(Oc1ccccc1)c1cccc(C(=O)Oc2ccccc2)c1`, the AC50 in the experiment on DIO2 (gene 1734) is 42.3 µM (active).

Consider `Nc1nc(=S)c2[nH]cnc2[nH]1`, for which the outcome in [1] was inactive.

The record behind these values is PubChem BioAssay (EPA / NIEHS).
